These results are taken from PubChem BioAssay (NCI).

Among the test systems are HCT-15 colon; HT29 colon; SNB-75 CNS; SNB-19 CNS; U251 CNS; PC-3 prostate; SK-MEL-5 melanoma; UACC-62 melanoma; LOX IMVI melanoma; SK-MEL-28 melanoma.
Assay in all cases: NCI-60 one-dose screen, 48 h (100 = growth as untreated, 0 = no growth, -100 = all killed)
Conditions in all cases: 10 µM unless noted

Each structure is given as a SMILES string. Compounds without any hit were thinned out: in the full panel of roughly 83,000, 20% have a hit.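 Single-dose data. Exposure time 48 hours. Values below 10 considered active.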 Values without a mark were called inactive. Calls of active or inactive are those of the source.

In the case of `Nc1ncnc2c1N=C(c1ccc3c(c1)OCO3)CC(c1ccc(Cl)cc1)N2` (stereo not given), the growth in the test with HCT-15 colon is 63.6%; with HT29 colon, 69.8%; in the test with SNB-75 CNS it was 48.5%; with SNB-19 CNS, 67.8%; in the test on U251 CNS, 74%; with PC-3 prostate, 62.6%. In addition, the growth in the test on SK-MEL-5 melanoma was 78%; in the test on UACC-62 melanoma, 60.3%; with LOX IMVI melanoma it was 76.2%; with SK-MEL-28 melanoma it was 88.5%.
As to `COc1cc2c(cc1OC)-c1cc(OC)c(OC)cc1C(CN(C)C)C2` (stereo not given), the growth is 78.2% [100 µM] in the test on HCT-15 colon; 78.4% [100 µM] in the test on HT29 colon; -56.2% [100 µM] (active) in the test on SNB-75 CNS; 7.08% [100 µM] (active) in the test with SNB-19 CNS; 56.3% [100 µM] in the test with PC-3 prostate; 73.4% [100 µM] with SK-MEL-5 melanoma. For the same compound, the figures for the growth with UACC-62 melanoma, in the test with LOX IMVI melanoma and in the test with SK-MEL-28 melanoma were 20.4% [100 µM], 71.1% [100 µM] and 41.4% [100 µM], respectively.
Regarding `CCN(CC)CCNC(=O)n1cc(-c2ccncc2)c(-c2cc(Cl)cc(OC)c2)n1`, the growth was 86% in the test with HCT-15 colon; 31.3% with HT29 colon; 48% in the test on SNB-75 CNS; 76.5% with SNB-19 CNS; 75.4% with U251 CNS; 79.8% in the test with PC-3 prostate. The growth in the test on SK-MEL-5 melanoma was 84.8%; with UACC-62 melanoma, 70.3%; in the test on LOX IMVI melanoma, 78.7%; in the test with SK-MEL-28 melanoma, 91.3%.
`O=C1/C(=C/c2cc(F)cc(F)c2)Cc2cc(F)cc(F)c21`: the growth in the test with HCT-15 colon was 95.4%; in the test with HT29 colon it was 92.3%; in the test with SNB-75 CNS, 93.9%; in the test with SNB-19 CNS, 86.8%; with U251 CNS it was 104%; in the test on PC-3 prostate, 88.1%. For the same compound, the growth with SK-MEL-5 melanoma was 76.8%; in the test with UACC-62 melanoma, 85.6%; in the test on LOX IMVI melanoma it was 86.8%; in the test with SK-MEL-28 melanoma, 96.7%.
Take `OCCN(CCO)c1ccc2ccccc2c1`: the growth in the test on HCT-15 colon is 98.4%; in the test with HT29 colon, 94.3%; in the test on SNB-75 CNS it was 88.1%; with SNB-19 CNS, 104%; with U251 CNS, 104%; in the test on PC-3 prostate it was 83.2%. Further, the growth in the test on SK-MEL-5 melanoma is 100%; with UACC-62 melanoma it was 91.4%; in the test with LOX IMVI melanoma it was 91.4%; in the test with SK-MEL-28 melanoma it was 108%.
For the compound `C[C@@H]1CC2C3CCC4=CC(=O)C=C[C@]4(C)[C@@]3(Cl)[C@@H](O)C[C@]2(C)[C@@]1(OC(=O)c1ccco1)C(=O)CCl` (stereo not given in full), the growth with HCT-15 colon is 79.7%; in the test on HT29 colon it was 70.8%; in the test on SNB-75 CNS it was 86.3%; with SNB-19 CNS, 86%; with U251 CNS, 85%; in the test with PC-3 prostate, 49.9%. Besides, the growth with SK-MEL-5 melanoma was 55%; in the test on UACC-62 melanoma it was 42%; with LOX IMVI melanoma, 61.6%; in the test with SK-MEL-28 melanoma, 88.9%.
As for `CCN(CC)c1ccc(/C=N/N=C(N)N)cc1`, the growth was 41.2% in the test on HCT-15 colon; 9.78% (active) in the test with HT29 colon; 40.2% with SNB-75 CNS; 46.9% in the test on U251 CNS; 30.7% in the test with PC-3 prostate; 40.2% with SK-MEL-5 melanoma. Also, the growth was 48.4% in the test on UACC-62 melanoma, 55.5% with LOX IMVI melanoma and 61.7% in the test with SK-MEL-28 melanoma.
As to `CC(CN1CCN(CC(C)Nc2ccnc3cc(Cl)ccc23)CC1)Nc1ccnc2cc(Cl)ccc12` (stereo not given), the growth in the test on HCT-15 colon is -1.75% (active); in the test on HT29 colon it was -19.7% (active); in the test on SNB-75 CNS, -26.8% (active); in the test on U251 CNS, 0.467% (active); with PC-3 prostate, 26.2%; in the test with SK-MEL-5 melanoma, -97.6% (active). Further, the growth in the test with UACC-62 melanoma was -62.7% (active); in the test on LOX IMVI melanoma, -86.1% (active); with SK-MEL-28 melanoma, -91.4% (active).
Regarding `CCOC(=O)Nc1ccc2nc(N3CCCCCC3)sc2c1`, the growth was 24.7% in the test on HCT-15 colon; 6.49% (active) with HT29 colon; -8.82% (active) with SNB-75 CNS; 22.8% with U251 CNS; 25% in the test with PC-3 prostate; 11.5% with SK-MEL-5 melanoma. Besides, the growth is 26% in the test with UACC-62 melanoma, 44.4% in the test on LOX IMVI melanoma and 42.6% with SK-MEL-28 melanoma.
For `Cc1nn(-c2ccccc2)c2nc3c(nc12)C1=NCCN1C(c1ccc(Cl)cc1)N3` (stereo not given), the growth was 66.4% with HCT-15 colon; 19% in the test with HT29 colon; 62.1% in the test with SNB-75 CNS; 55.1% in the test on PC-3 prostate; 65.6% in the test on SK-MEL-5 melanoma; 84.8% in the test with UACC-62 melanoma. Moreover, the growth is 79.1% in the test with LOX IMVI melanoma and 73.3% in the test with SK-MEL-28 melanoma.
Turning to `Oc1ccc(-c2nnc3c4[nH]ccc4ncn23)cc1`, the growth is 110% with HCT-15 colon; 98.3% in the test with HT29 colon; 98.9% with SNB-19 CNS; 102% in the test on U251 CNS; 94.3% with PC-3 prostate; 104% in the test on SK-MEL-5 melanoma. The values for the growth in the test on UACC-62 melanoma, in the test on LOX IMVI melanoma and with SK-MEL-28 melanoma were 95.2%, 89.9% and 102%, respectively.
With `C=C[C@H]1CCC/C=C/[C@@H]2C[C@H](O)C[C@H]2[C@H](O)/C=C/C(=O)O1`, the growth is 5.82% (active) in the test on HCT-15 colon; -51.5% (active) in the test with HT29 colon; 25.8% in the test with SNB-75 CNS; 14.6% in the test with U251 CNS; 15.1% with PC-3 prostate; -77.7% (active) in the test with SK-MEL-5 melanoma. For the same compound, the figures for the growth with UACC-62 melanoma, with LOX IMVI melanoma and with SK-MEL-28 melanoma were 5.56% (active), -99.1% (active) and 7.46% (active), respectively.
For the compound `CCS(=O)(=O)Nc1cccc(Nc2c3cccc(C)c3nc3c(C)cccc23)c1OC`, the growth with HCT-15 colon was 11.1%; in the test with HT29 colon, 11.3%; with SNB-19 CNS, 38.8%; with U251 CNS, 7.01% (active); in the test on PC-3 prostate it was 21.4%; with SK-MEL-5 melanoma, 17.4%. Besides, the growth is 45.5% with UACC-62 melanoma, 12.8% in the test with LOX IMVI melanoma and 56.9% with SK-MEL-28 melanoma.
On to `CN(C)c1nc(-c2cccs2)n2nc(-c3ccc(Cl)cc3)cc2n1`, for which the growth is 92% in the test on HCT-15 colon; 33.2% in the test on HT29 colon; -50.4% (active) in the test with SNB-75 CNS; 7.58% (active) in the test with U251 CNS; 47.1% with PC-3 prostate; 64.2% in the test with SK-MEL-5 melanoma. In addition, the figures for the growth in the test on UACC-62 melanoma, in the test with LOX IMVI melanoma and in the test on SK-MEL-28 melanoma were 70.7%, 26.5% and 79.2%, respectively.
